Experimental data published in PubChem BioAssay AID1159580 (chemical genetic matrix, 2015).
Values joined by “and” are separate entries in the source; they are usually repeats but may differ in a detail not shown here. Equal values may be shown once. The campaign covered roughly 5,500 compounds. About 2,000 (36%) were called active. Roughly 18% stayed inconclusive and do not appear here. No stated cut-off is given here; in the data, active means normalized growth mostly below about 0.91 (no sharp cut-off); inconclusive means no clear call, values can overlap the other calls; inactive means mostly above about 0.92. Some of the results follow.

Assay: chemical genetic growth profiling, strain panel (AID 1159580);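 further: tested at 20 µM; growth read once vehicle control cultures reached saturation at 30 °C; 1 = growth at the plate median or of vehicle wells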
Conditions: S. cerevisiae deletion strains, growth OD

Measured: normalized growth

COc1ccc2c(c1OC)C(=O)OC2[C@H]1c2c(cc3c(c2OC)OCO3)CCN1C (some centres not stated)
inactive: locus YAL013W, strain DEP1, stronger effect = lower value 1.01 | locus YAL021C, strain ccr4, stronger effect = lower value 1.02 | locus YAL026C, strain drs2, stronger effect = lower value 1.02 | locus YAL030W, strain snc1, stronger effect = lower value 1.02 | locus YBL061C, strain skt5, stronger effect = lower value 1.01 | locus YBR009C, strain hhf1, stronger effect = lower value 1.02 | locus YBR021W, strain FUR4, stronger effect = lower value 1.01 | locus YBR023C, strain chs3, stronger effect = lower value 1.02 | locus YBR171W, strain sec66, stronger effect = lower value 1.01 | locus YBR229C, strain ROT2, stronger effect = lower value 1.01 | locus YBR231C, strain swc5, stronger effect = lower value 1.01 | locus YBR279W, strain paf1, stronger effect = lower value 1.01 | locus YCL011C, strain gbp2, stronger effect = lower value 1.02 | locus YCL016C, strain dcc1, stronger effect = lower value 1.02 | locus YCL029C, strain bik1, stronger effect = lower value 0.987 | locus YCL061C, strain MRC1, stronger effect = lower value 1.01 | locus YCL069W, strain vba3, stronger effect = lower value 1.01 | locus YCR088W, strain abp1, stronger effect = lower value 1.01 | locus YDL005C, strain med2, stronger effect = lower value 0.995 | locus YDL035C, strain GPR1, stronger effect = lower value 1.01 | locus YDL040C, strain nat1, stronger effect = lower value 1 | locus YDL074C, strain BRE1, stronger effect = lower value 1.04 | locus YDL101C, strain DUN1, stronger effect = lower value 1 | locus YDL134C, strain PPH21, stronger effect = lower value 1.01 | locus YDL185W, strain tfp1, stronger effect = lower value 0.966 | locus YDL192W, strain arf1, stronger effect = lower value 0.968 | locus YDR001C, strain nth1, stronger effect = lower value 1 | locus YDR069C, strain doa4, stronger effect = lower value 1.02 | locus YDR101C, strain arx1, stronger effect = lower value 0.995 | locus YDR137W, strain rgp1, stronger effect = lower value 1.04 | locus YDR159W, strain sac3, stronger effect = lower value 0.953 | locus YDR162C, strain NBP2, stronger effect = lower value 0.983 | locus YDR195W, strain ref2 0.993 | locus YDR297W, strain sur2, stronger effect = lower value 1.02 | locus YDR318W, strain mcm21, stronger effect = lower value 0.965 | locus YDR334W, strain swr1, stronger effect = lower value 1 | locus YDR335W, strain msn5, stronger effect = lower value 1.01 | locus YDR388W, stronger effect = lower value 0.985 | locus YDR392W, strain spt3, stronger effect = lower value 0.892 | locus YDR502C, strain sam2, stronger effect = lower value 0.984 | locus YEL003W, strain gim4, stronger effect = lower value 1.02 | locus YEL037C, strain rad23, stronger effect = lower value 1 | locus YEL061C, strain CIN8 (second series), stronger effect = lower value 0.996 | locus YEL061C, strain CIN8, stronger effect = lower value 1 | locus YER015W, strain faa2, stronger effect = lower value 1.01 | locus YER016W, strain bim1, stronger effect = lower value 1 | locus YER110C, stronger effect = lower value 0.994 | locus YER111C, strain swi4, stronger effect = lower value 1.01 | locus YER155C, strain BEM2 (second series), stronger effect = lower value 0.98 | locus YER155C, strain BEM2, stronger effect = lower value 0.992 | locus YER167W, strain BCK2, stronger effect = lower value 1 | locus YFR010W, strain ubp6, stronger effect = lower value 1 | locus YGL078C, strain dbp3, stronger effect = lower value 0.989 | locus YGL086W, strain mad1, stronger effect = lower value 1.01 | locus YGL167C, strain pmr1, stronger effect = lower value 1.01 | locus YGL173C, strain kem1, stronger effect = lower value 1.01 | locus YGL227W, strain vid30, stronger effect = lower value 1.01 | locus YGL240W, strain doc1, stronger effect = lower value 1.02 | locus YGL248W, strain PDE1, stronger effect = lower value 1.01 | locus YGL253W, strain hxk2, stronger effect = lower value 1.02 | locus YGR135W, strain pre9, stronger effect = lower value 0.986 | locus YGR252W, strain gcn5, stronger effect = lower value 1.19 | locus YHR013C, strain ard1, stronger effect = lower value 1.02 | locus YHR027C, strain rpn1, stronger effect = lower value 1.01 | locus YHR030C, strain SLT2, stronger effect = lower value 0.995 and 0.993 | locus YHR079C, strain IRE1 (second series), stronger effect = lower value 0.978 | locus YHR079C, strain IRE1, stronger effect = lower value 0.999 | locus YHR094C, strain hxt1, stronger effect = lower value 0.988 | locus YHR129C, strain ARP1, stronger effect = lower value 0.999 | locus YHR142W, strain chs7, stronger effect = lower value 1 | locus YHR200W, strain rpn10, stronger effect = lower value 0.98 | locus YIL066C, strain RNR3, stronger effect = lower value 1.01 | locus YIL073C, strain SPO22, stronger effect = lower value 0.857 | locus YIL125W, strain kgd1, stronger effect = lower value 0.986 | locus YIR030C, strain dcg1, stronger effect = lower value 0.997 | locus YJL092W, strain hpr5, stronger effect = lower value 1.01 | locus YJL095W, strain BCK1 (second series), stronger effect = lower value 1.01 | locus YJL095W, strain BCK1, stronger effect = lower value 1.02 and 1 | locus YJL115W, strain asf1, stronger effect = lower value 1.01 | locus YJL129C, strain trk1, stronger effect = lower value 0.995 | locus YJL134W, strain LCB3, stronger effect = lower value 0.996 | locus YJL154C, strain vps35, stronger effect = lower value 1.02 | locus YJL164C, strain tpk1, stronger effect = lower value 1.03 | locus YJL166W, strain qcr8, stronger effect = lower value 1 | locus YJL168C, strain set2, stronger effect = lower value 0.987 | locus YJL187C, strain SWE1 (second series), stronger effect = lower value 0.997 | locus YJL187C, strain SWE1, stronger effect = lower value 1.02
